From PubChem
Fam108B inh: counter-screen for RBBP9 inhibitors: inhibitors of mouse Fam108B; recombinant Fam108B, FP-Rh probe fluorescence polarization; inhibition, % at 9.51 µM; 300,000 tested, 0.33% active;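 active = inhibition above the screen mean inhibition plus 3 SD, computed separately per campaign, cut at about 18% in these data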;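 note: inhibitors lower polarization as less probe binds the enzyme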
PME-1 primary: blocks human protein phosphatase methylesterase 1. recombinant PME-1, FP-Rh probe fluorescence polarization. inhibition, % at 5.9 µM. 320,000 tested, 0.53% active;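 active = inhibition above the campaign mean of all compounds plus 3 SD, cut at about 26% in these data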;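 note: competitive labeling of PME-1 active site by serine hydrolase directed probe; 0% = PME-1 with DMSO and 100% = wells lacking PME-1 enzyme; inhibitors block probe labeling so polarization falls and inhibition rises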
LYPLA2 counter: LYPLA2 (human) inhibition in PME1 counter-screen; inhibition, % at 5.9 µM; O95372; 320,000 tested, 0.38% active; recombinant LYPLA2, FP-Rh probe fluorescence polarization;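 active = inhibition above the screen-wide mean plus 3 SD, limit set per campaign, cut at about 26% in these data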;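 note: 0% = LYPLA2 with DMSO and 100% = wells lacking LYPLA2 enzyme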
LYPLA1 counter: blocks human lysophospholipase 1, a PME1 counter-screen; O75608; recombinant LYPLA1, FP-Rh probe fluorescence polarization; inhibition, % at 5.9 µM; 320,000 tested, 0.16% active; AID 2174;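 active = inhibition above the mean of all tested compounds plus 3 SD, set per campaign, cut at about 14% in these data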;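 note: inhibitors block serine hydrolase probe labeling of LYPLA1 so polarization falls; 0% = enzyme with DMSO and 100% = wells lacking LYPLA1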
PREPL inhibitor: inhibits the human prolyl oligopeptidase-like enzyme | 320,000 tested, 0.68% active | inhibition, % at 5.96 µM | recombinant PREPL, fluorescence polarization activity-based probe | AID 2751 | Q4J6C6; in the data active = inhibition above about 43%;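 note: 0% = enzyme with DMSO and 100% = wells lacking enzyme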
Target sequence (Q4J6C6 whole entry, looked up): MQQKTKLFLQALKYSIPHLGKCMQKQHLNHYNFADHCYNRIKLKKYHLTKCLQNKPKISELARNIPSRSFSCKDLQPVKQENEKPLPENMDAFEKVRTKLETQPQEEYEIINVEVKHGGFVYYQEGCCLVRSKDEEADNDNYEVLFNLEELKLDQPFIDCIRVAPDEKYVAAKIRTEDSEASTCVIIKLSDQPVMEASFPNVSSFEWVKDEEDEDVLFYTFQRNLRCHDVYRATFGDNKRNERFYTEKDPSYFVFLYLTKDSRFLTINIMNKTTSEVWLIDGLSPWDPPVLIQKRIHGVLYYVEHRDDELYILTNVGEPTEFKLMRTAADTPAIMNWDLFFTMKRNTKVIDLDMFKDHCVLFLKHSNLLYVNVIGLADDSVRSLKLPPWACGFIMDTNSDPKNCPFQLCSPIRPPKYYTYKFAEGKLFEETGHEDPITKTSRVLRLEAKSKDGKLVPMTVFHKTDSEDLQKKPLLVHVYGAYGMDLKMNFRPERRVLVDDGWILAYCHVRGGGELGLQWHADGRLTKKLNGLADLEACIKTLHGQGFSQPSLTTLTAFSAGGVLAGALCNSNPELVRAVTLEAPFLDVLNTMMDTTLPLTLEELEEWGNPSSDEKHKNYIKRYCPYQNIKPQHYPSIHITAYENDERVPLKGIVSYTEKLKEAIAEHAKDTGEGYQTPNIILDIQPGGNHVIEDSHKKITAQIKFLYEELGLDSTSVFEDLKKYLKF
GSTO1 counter: blocks human GSTO1 in RBBP9 counter-screen; 300,000 tested, 1.1% active; recombinant GSTO1, activity-based probe fluorescence polarization; P78417; inhibition, % at 5.96 µM;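 active = inhibition above the campaign mean inhibition plus 3 SD, cut at about 35% in these data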;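 note: 0% = GSTO1-1 with DMSO and 100% = wells lacking GSTO1-1 enzyme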
GSTO1 inh conf: GSTO1 (human) inhibition, confirmation; shares compounds with GSTO1 counter; recombinant GSTO1, probe fluorescence polarization; inhibition, % at 5.96 µM; 2,400 tested, 54% active;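 active = inhibition above the primary screen's cutoff, its mean inhibition plus 3 SD, cut at about 35% in these data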;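 note: loss of polarization as inhibitors block binding of rhodamine sulfonate ester activity probe; 0% = GSTO1 with DMSO and 100% = wells lacking GSTO1 enzyme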
GSTO1 recomb ABPP: GSTO1 (human) inhibition by gel ABPP. inhibition, % at 1 µM. shares compounds with GSTO1 counter. recombinant GSTO1, gel ABPP SE-Rh probe fluorescence. 130 tested, 30% active;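 active = inhibition of the enzyme GSTO1 above about 75%, limit read from the data; inactive = inhibition below that limit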
* hit, by the source's call; . = not tested or not shown. The list is not random: actives were taken first. Their share in the collection is about 1.9%.

SMILES	Fam108B inh	PME-1 primary	LYPLA2 counter	LYPLA1 counter	PREPL inhibitor	GSTO1 counter	GSTO1 inh conf	others
COc1ccccc1N(/N=C1\Sc2ccccc2C1=O)C(C)=O	6	0	-3	0	18	44*	75*
Cc1cccc(N(Cc2cc(=O)[nH]c3ccccc23)C(=O)CCl)c1	-7	-4	-2	1	3	90*	91*	GSTO1 recomb ABPP=76*
CCOC(=O)Cc1csc(NC(=O)NC2(C(F)(F)F)Oc3ccc(Cl)cc3O2)n1 (stereo not given)	-2	-4	-5	-4	6	45*	4
COc1cc2c(cc1OC)C(c1cc(Br)ccc1F)N(C(=O)CCl)CC2 (stereo not given)	-5	31*	5	-3	-4	86*	96*	GSTO1 recomb ABPP=87*
CN(C)/C=N/NC(=O)c1ccccc1	2	-2	-5	-4	8	-4	.
CCCCn1c(NS(=O)(=O)c2ccc(C)cc2)c(S(=O)(=O)c2ccccc2)c2nc3ccccc3nc21	1	5	-6	-4	12	78*	71*
c1ccc(CCCOCCC2CO2)cc1 (stereo not given)	0	-4	4	0	1	96*	94*	GSTO1 recomb ABPP=60
CCC(OC(=O)c1cccs1)C(=O)NCc1ccc(C)cc1 (stereo not given)	-3	-11	-2	0	4	14	.
CCCCc1ccc(S(=O)(=O)N2CCC3(CC2)OCCO3)cc1	-1	5	9	1	-3	2	.
CCCCCC(=O)Nc1cccc(S(=O)(=O)NC2=NCCC2)c1	.	1	1	-1	1	.	.
CCCCCCCCCCCC1=C(O)C(=O)C=C(O)C1=O	15	20	9	0	8	79*	66*
O=C(O)CC1(CC(=O)Nc2ccccc2C(=O)c2ccccc2)CCCC1	2	-3	7	-1	6	-8	.
Cc1ccc(S(=O)(=O)N(CC2CO2)c2cc(Cl)ccc2Cl)cc1 (stereo not given)	2	-1	4	2	-2	85*	91*	GSTO1 recomb ABPP=0
COc1ccc(N(Cc2cc(=O)[nH]c3ccccc23)C(=O)CCl)cc1	-3	-1	-6	-4	9	79*	95*	GSTO1 recomb ABPP=44
c1ccc2c3c([nH]c2c1)-c1[nH]ncc1CC3	5	11	-8	-1	10	74*	11
O=C(OCN1C(=O)c2ccccc2C1=O)c1cccc(S(=O)(=O)N2CCOCC2)c1	-3	6	6	-1	2	17	.
CCCCC1=CC2=CC(=O)C(C)(OC(=O)c3cccs3)C(=O)C2=CO1 (stereo not given)	1	0	0	0	6	21	.
CCCCSc1nc(O)cc(=O)n1CC	1	1	-7	1	14	3	.
NC(=O)C1(C(N)=O)OC1c1ccc(Cl)c(Cl)c1 (stereo not given)	1	-4	-1	0	-5	66*	77*	GSTO1 recomb ABPP=30
Cc1ccc(C(=O)N/N=C/c2ccc(-c3cccc(Cl)c3)o2)cn1	-5	-6	-20	-11	6	-7	.
CCN(c1cccc(C)c1)S(=O)(=O)c1cc2c3c(c1)CCN3C(=O)CC2	-2	1	0	0	15	2	.
O=C1CCCC/C1=C\Nc1ccc(O)cc1	2	4	9	5	38	42*	6
O=C(CSc1ccc(Cl)cc1)NC1=NN(c2ccccc2)C(=O)C1	5	8	-1	-4	3	42*	6
COc1ccc(/C=C/c2cccc[n+]2C)c(O)c1	1	-1	2	-2	-1	-6	.
CC(=O)c1ccc(N(CC(=O)NC2CCS(=O)(=O)C2)S(=O)(=O)c2ccc(C)cc2)cc1 (stereo not given)	.	.	.	.	-3	.	.
SMILES	Fam108B inh	PME-1 primary	LYPLA2 counter	LYPLA1 counter	PREPL inhibitor	GSTO1 counter	GSTO1 inh conf	others
CC(C)(C)OC(=O)NCCCCC1=CC2=CC(=O)C(C)(O)C(=O)C2=CO1 (stereo not given)	-1	1	-4	-4	-1	4	.
O=C(c1ccccc1)N1CCC(c2nc3c(nnn3Cc3ccccc3Cl)c(=O)[nH]2)CC1	6	21	2	-3	16	4	.
Cc1cc(/C=C2\SC(=S)NC2=O)c(C)n1C1CC1	2	-1	1	-3	6	40*	51*
O=C(NN=c1c(=O)c2ccccc2c1=O)c1ccccc1	4	7	-1	0	-6	77*	72*
CC(=O)Oc1ccc(/C=C2/C(=O)N(c3ccccc3)N=C2C)cc1	7	3	4	3	12	52*	14
Cc1ccc2c(c1)[C@@H]1CN(C)CC[C@@H]1N2S(=O)(=O)c1ccc([N+](=O)[O-])cc1	-1	0	-3	3	4	3	.
Cc1ccc(-c2nc3cnccn3c2Nc2ccc3c(c2)OCO3)o1	-4	-2	7	1	-3	15	.
Cn1c(=NC(=O)c2ccccc2[N+](=O)[O-])sc2cccc(F)c21	-2	-1	1	-4	-1	-3	.
Cc1cc(C)cc(N(CCC#N)C(=O)COC(=O)C2CCN(c3ccc(C(F)(F)F)cn3)CC2)c1	-2	2	4	2	31	3	.
O=C(NCc1ccc2c(c1)OCO2)c1nnc(Cc2ccc(Cl)cc2)o1	-6	6	2	4	1	59*	1
CN1CCN(C2=C(Cl)C(=O)C(c3cnc(N4CCCCC4)s3)=C(Cl)C2=O)CC1	6	12	8	0	50*	84*	19
Cc1cccc(NC(=O)C2CCN(S(=O)(=O)c3c(C)c(C)cc(C)c3C)CC2)n1	0	-2	6	3	0	-1	.
O=C(CSc1nnc(-c2cccs2)n1C1CC1)NC1CCS(=O)(=O)C1 (stereo not given)	.	2	1	0	-1	.	.
CC(=O)Nc1ccc(S(=O)(=O)N(CC(=O)NC2CC2)Cc2ccccc2)cc1	.	.	.	.	9	.	.
O=C(CCl)Nc1ccccc1C(=O)c1ccccc1	-6	-3	3	5	-4	82*	98*
CCC(=O)N=c1ccn(C2=Nc3ccccc3NC2=C(C#N)C#N)cc1	1	-7	8	-1	-4	63*	21
COc1cc(/C=C2\S/C(=N/S(=O)(=O)c3ccc(C)cc3)NC2=O)c([N+](=O)[O-])cc1OC	0	-2	1	-3	8	28	.
